Assay results: publication PMC10668032, “Altered binding affinity of SIX1-Q177R correlates with enhanced WNT5A and WNT pathway effector expression in Wilms tumor”
Whole data set: some 33,000 sequences, median “e-score” near -0.05, cut for the highest 2% near 0.38. For the sample, the highest values were picked, then their nearest neighbours and some sequences at random.

molecular target: T1, SIX1-Q177R homeodomain (human, UniProt Q15475 108-198, Q177R); test: universal protein binding microarray; Universal all-10-mer PBM (8x60K, AMADID 030236), 300 nM GST-tagged protein, Alexa Fluor 488 anti-GST; buffer, salt, pH and temperature not stated (as in Berger); high values mean tight binding; details: protein: ivt; tags: N-terminal GST; dsDNA, one strand shown
T1 sequence: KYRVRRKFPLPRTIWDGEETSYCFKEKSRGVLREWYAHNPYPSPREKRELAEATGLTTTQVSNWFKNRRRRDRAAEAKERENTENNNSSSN
How it was run: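 Binding was expressed as 8-mer E-scores calculated with the Universal PBM Analysis Suite. The GST-tagged homeodomains, made by in vitro transcription/translation, were applied in duplicate at 300 nM final concentration to universal 'all 10-mer' protein binding microarrays (8×60K format).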

Q: CACGGGTC was tested. Which binding signal did it give?
A: 0.253 ± 0.0022 E-score

Q: Which binding signal does the source give for TACCGACA here?
A: 0.166 ± 0.00446 E-score

Q: With ACTGTACA as the sequence, how does the binding signal read?
A: 0.223 ± 0.00571 E-score

Q: Which binding signal does the source give for CACTGCCG here?
A: 0.26 ± 0.0036 E-score

Q: Which binding signal does the source give for CATACTCC here?
A: 0.21183 ± 0.000205 E-score

Q: How did the binding signal turn out when CGGGTCAC was run?
A: 0.246 ± 0.0313 E-score

Q: How did the binding signal turn out when GTAGGGTA was run?
A: 0.193 ± 0.0286 E-score

Q: How did the binding signal turn out when ATACACTG was run?
A: 0.392 ± 0.00512 E-score

Q: Which binding signal does the source give for GGAACACC here?
A: 0.4735 ± 0.00301 E-score

Q: ATTGACCC was tested. Which binding signal did it give?
A: 0.167 ± 0.0261 E-score

Q: With CACGCACA as the sequence, how does the binding signal read?
A: 0.262 ± 0.00327 E-score

Q: CAGGGTGG was tested. Which binding signal did it give?
A: 0.161 ± 0.0171 E-score

Q: ACGTGCTC was tested. Which binding signal did it give?
A: 0.215 ± 0.0224 E-score

Q: How did the binding signal turn out when AACACGAT was run?
A: 0.358 ± 0.00931 E-score

Q: Which binding signal does the source give for AGGTGTCG here?
A: 0.4794 ± 0.00471 E-score

Q: GACCCCAC was tested. Which binding signal did it give?
A: 0.2185 ± 0.00167 E-score

Q: How did the binding signal turn out when AAGTGTCG was run?
A: 0.384 ± 0.00583 E-score

Q: Which binding signal does the source give for AGACACCG here?
A: 0.468 ± 0.0126 E-score

Q: For AGACACAC, which binding signal is on record?
A: 0.316 ± 0.0332 E-score

Q: Which binding signal does the source give for ACTCTACC here?
A: 0.151 ± 0.0299 E-score

Q: AATACACT was tested. Which binding signal did it give?
A: 0.327 ± 0.0629 E-score

Q: How did the binding signal turn out when CACACTAG was run?
A: 0.25 ± 0.0068 E-score

Q: CGTACACA was tested. Which binding signal did it give?
A: 0.268 ± 0.0421 E-score

Q: Which binding signal does the source give for ACCCCTAT here?
A: 0.172 ± 0.00706 E-score

Q: Which binding signal does the source give for CGTGTGTC here?
A: 0.289 ± 0.0336 E-score

Q: ACCACACT was tested. Which binding signal did it give?
A: 0.2703 ± 0.00247 E-score

Q: For ACACTACA, which binding signal is on record?
A: 0.41 ± 0.0193 E-score

Q: With GGTGTACA as the sequence, how does the binding signal read?
A: 0.4817 ± 0.00156 E-score

Q: Which binding signal does the source give for ACTAACAC here?
A: 0.427 ± 0.0173 E-score

Q: AGTCAGTG was tested. Which binding signal did it give?
A: 0.207 ± 0.0189 E-score

Q: With GTTGGGGA as the sequence, how does the binding signal read?
A: 0.218 ± 0.00618 E-score

Q: With GGGTGGTA as the sequence, how does the binding signal read?
A: 0.194 ± 0.0128 E-score

Q: Which binding signal does the source give for TCCTAGGA here?
A: 0.22 ± 0.0107 E-score

Q: How did the binding signal turn out when ACACCGTG was run?
A: 0.472 ± 0.00577 E-score

Q: With CACCTGTC as the sequence, how does the binding signal read?
A: 0.224 ± 0.0498 E-score

Q: How did the binding signal turn out when ACCCCGAT was run?
A: 0.229 ± 0.00378 E-score

Q: Which binding signal does the source give for TACACAGA here?
A: 0.152 ± 0.0583 E-score

Q: For ACCTCGTG, which binding signal is on record?
A: 0.208 ± 0.00536 E-score

Q: How did the binding signal turn out when ATTCGCAA was run?
A: 0.162 ± 0.0131 E-score

Q: For ATGACTCC, which binding signal is on record?
A: 0.273 ± 0.00839 E-score

Q: Which binding signal does the source give for ACGAGCAC here?
A: 0.226 E-score

Q: Which binding signal does the source give for CCCCAACA here?
A: 0.278 ± 0.00752 E-score

Q: Which binding signal does the source give for ACACACCC here?
A: 0.39 ± 0.0201 E-score

Q: Which binding signal does the source give for ATGTGTCG here?
A: 0.188 ± 0.0615 E-score

Q: For CCCGGCCC, which binding signal is on record?
A: 0.167 ± 0.00402 E-score

Q: With AGCACCCG as the sequence, how does the binding signal read?
A: 0.262 ± 0.00343 E-score

Q: For ATGGAGTG, which binding signal is on record?
A: 0.274 ± 0.0146 E-score

Q: How did the binding signal turn out when ACATGACA was run?
A: 0.179 ± 0.0207 E-score

Q: ATGAGGGG was tested. Which binding signal did it give?
A: 0.195 ± 0.0319 E-score

Q: Which binding signal does the source give for CGGTGTCA here?
A: 0.4918 ± 0.00175 E-score

Q: For AGTGGATC, which binding signal is on record?
A: 0.216 ± 0.0109 E-score

Q: Which binding signal does the source give for CACCTACC here?
A: 0.2673 ± 0.000516 E-score

Q: How did the binding signal turn out when AGTCGGGG was run?
A: 0.158 ± 0.0158 E-score

Q: For GGATCACA, which binding signal is on record?
A: 0.168 ± 0.0336 E-score

Q: Which binding signal does the source give for AGACCCCG here?
A: 0.281 ± 0.0369 E-score

Q: Which binding signal does the source give for AGCACCCT here?
A: 0.172 ± 0.0259 E-score

Q: How did the binding signal turn out when CCGTGTCG was run?
A: 0.441 ± 0.0221 E-score

Q: For ACGTGTGC, which binding signal is on record?
A: 0.16 ± 0.0249 E-score

Q: GATCCCTA was tested. Which binding signal did it give?
A: 0.24 ± 0.0333 E-score

Q: How did the binding signal turn out when GTATCCAA was run?
A: 0.292 ± 0.0191 E-score

Q: How did the binding signal turn out when CCGACGCC was run?
A: 0.154 ± 0.0342 E-score

Q: GAGTATAC was tested. Which binding signal did it give?
A: 0.157 ± 0.0409 E-score

Q: Which binding signal does the source give for CCTACACC here?
A: 0.4819 ± 0.00223 E-score

Q: With ACGCCGTG as the sequence, how does the binding signal read?
A: 0.185 ± 0.00332 E-score

Q: Which binding signal does the source give for TATCGTCA here?
A: 0.211 ± 0.012 E-score

Q: For ACACACTG, which binding signal is on record?
A: 0.248 ± 0.0191 E-score

Q: How did the binding signal turn out when ACACTTGG was run?
A: 0.329 ± 0.018 E-score

Q: Which binding signal does the source give for ACCCACAA here?
A: 0.151 ± 0.0489 E-score

Q: CACACCAG was tested. Which binding signal did it give?
A: 0.416 ± 0.029 E-score

Q: With AACCGGTG as the sequence, how does the binding signal read?
A: 0.299 ± 0.0429 E-score

Q: CAAGACAC was tested. Which binding signal did it give?
A: 0.4021 ± 0.00161 E-score

Q: Which binding signal does the source give for GTCGAGTA here?
A: 0.1983 ± 0.00156 E-score

Q: For ACCCCAGA, which binding signal is on record?
A: 0.201 ± 0.039 E-score

Q: For TGGAAACA, which binding signal is on record?
A: 0.223 ± 0.0152 E-score

Q: Which binding signal does the source give for AGAGCGTG here?
A: 0.189 ± 0.00653 E-score

Q: Which binding signal does the source give for ACACGTTC here?
A: 0.276 ± 0.0481 E-score

Q: Which binding signal does the source give for GTCTCATA here?
A: 0.179 ± 0.0328 E-score

Q: With CCCCTGAC as the sequence, how does the binding signal read?
A: 0.271 ± 0.0456 E-score

Q: How did the binding signal turn out when AACCCCCA was run?
A: 0.209 ± 0.0281 E-score

Q: CGGTGTAA was tested. Which binding signal did it give?
A: 0.481 ± 0.0071 E-score

Q: For ACCCCAAC, which binding signal is on record?
A: 0.237 ± 0.00988 E-score

Q: For CCCTGAGG, which binding signal is on record?
A: 0.177 ± 0.00892 E-score

Q: With CCGGTATA as the sequence, how does the binding signal read?
A: 0.183 ± 0.0142 E-score

Q: For CACCCCTA, which binding signal is on record?
A: 0.283 ± 0.00661 E-score

Q: Which binding signal does the source give for ACCGGAGG here?
A: 0.183 ± 0.0608 E-score

Q: For CATGGTGG, which binding signal is on record?
A: 0.192 ± 0.00214 E-score
